# The entries come from a sample that favours hits as a whole.
# DT40 TDP1 CPT = DT40-hTDP1 cell growth loss with CPT. chicken DT40 Tdp1-/-;hTDP1 cells + 20 nM CPT, ATP luminescence, 48 h. Potency, µM (highest dose often 46.2 µM), without a hit: at the highest dose activity change, negative = growth inhibition, hits mostly inhibitors. 420,000 compounds, 12% hits; also: potency is read from the fitted curve at half-maximal effect; nearly all actives have a fitted effect of over 55% in size
#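 Chicken DT40 Tdp1-/- cells stably complemented with human TDP1 were seeded at 400 cells/well in medium containing 20 nM camptothecin, exposed to pin-transferred compounds, and grown at 37 °C for at least 48 hr. Viability was read as ATP luminescence.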
# 12-LOX inh = blocks human arachidonate 12S-lipoxygenase; P18054; purified 12hLO, xylenol orange hydroperoxide absorbance; Potency, µM (series often up to 108 µM), for the others: top-dose activity change, negative = inhibition, actives largely listed as inhibitors; 580,000 compounds, 1.1% hits; also: potency is read from the fitted curve at half-maximal effect
# Target sequence (P18054 whole entry, looked up): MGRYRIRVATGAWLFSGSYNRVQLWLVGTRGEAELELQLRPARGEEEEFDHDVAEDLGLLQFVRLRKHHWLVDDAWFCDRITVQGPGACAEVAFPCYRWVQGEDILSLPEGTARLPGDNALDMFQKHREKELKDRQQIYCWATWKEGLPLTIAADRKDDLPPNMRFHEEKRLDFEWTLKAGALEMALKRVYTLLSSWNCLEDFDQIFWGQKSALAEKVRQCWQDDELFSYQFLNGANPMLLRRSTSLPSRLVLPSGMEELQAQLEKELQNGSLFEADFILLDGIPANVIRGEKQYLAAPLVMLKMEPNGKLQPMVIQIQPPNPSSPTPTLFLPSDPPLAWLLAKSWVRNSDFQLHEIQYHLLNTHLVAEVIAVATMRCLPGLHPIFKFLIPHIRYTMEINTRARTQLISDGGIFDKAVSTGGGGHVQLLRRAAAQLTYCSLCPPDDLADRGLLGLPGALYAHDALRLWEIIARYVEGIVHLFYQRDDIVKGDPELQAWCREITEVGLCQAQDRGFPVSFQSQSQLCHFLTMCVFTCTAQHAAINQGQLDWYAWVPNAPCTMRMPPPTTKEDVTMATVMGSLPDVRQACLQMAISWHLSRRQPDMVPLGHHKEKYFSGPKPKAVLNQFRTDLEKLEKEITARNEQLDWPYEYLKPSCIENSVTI
#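 Hydroperoxide product was detected by ferrous iron/xylenol orange as the 573 to 405 nm absorbance ratio. Arachidonic acid at 40 uM (final) was turned over for 30 min at room temperature by 150 nM human 12hLO, pH 7.0 Hepes buffer, after 15 min compound preincubation.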
# HT1080-NT tox = kills 2HG-producing HT-1080-NT fibrosarcoma cells; HT-1080-NT fibrosarcoma viability, CellTiter-Glo ATP luminescence, 48 h; Potency, µM (doses to about 46.1 µM), inactives show at the top dose activity, negative = less viability, usual class: cytotoxic; 360,000 compounds, 1.6% hits; AID 686970;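 also: NT is the 2HG producing partner of a matched IDH1 knockdown line; potency is read from the fitted curve at half-maximal effect; 0% = DMSO-treated cells and -100% = media-only wells without cells; nearly all actives have a fitted effect of over 55% in size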
#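 HT-1080-NT fibrosarcoma cells (2HG-overproducing), 750 cells/well in RPMI with 5% FBS, dosed after 2 h and incubated 48 h at 37C. CellTiter-Glo luminescence normalized to DMSO and no-cell wells; concentration-response curves fitted and classed.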
# TDP1 cell noCPT = qHTS for Inhibitors of human tyrosyl-DNA phosphodiesterase 1 (TDP1): qHTS in cells in absence of CPT. DT40 Tdp1-/- hTDP1 cells, no CPT, ATP luminescence, 48 h. Potency, µM (doses to about 46.2 µM), inactives show top-dose activity change, negative = growth inhibition, hits mostly inhibitors. 420,000 compounds, 15% hits. AID 686978, 2013; also: potency is read from the fitted curve at half-maximal effect; nearly all actives have a fitted effect of over 55% in size
#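 No-CPT arm: Tdp1-/-;hTDP1 DT40 cells (400/well) plus compounds, incubated ≥48 hr at 37 °C. Readout CellTiter-Glo luminescence.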
# HT1080 IDH1KD tx = toxicity to HT-1080 IDH1 knockdown cells (counter line). AID 686971. HT-1080 IDH1 knockdown viability, ATP luminescence, 48 h. 360,000 compounds, 2% hits. Potency, µM (titrated, usually from 46.1 µM), inactives show top-dose activity, negative = toxicity, hits mostly cytotoxic;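 also: potency is read from the fitted curve at half-maximal effect; 0% = DMSO wells and -100% = cell-free medium wells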
#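 IDH1KD HT-1080 cells, 750/well, RPMI + 5% FBS; compound pinned after 2 h settling; 48 h, 37 °C; CellTiter-Glo luminescence; % activity normalised to DMSO and no-cell wells; curves fitted, classed by r2 and efficacy.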
# IL1B secr inh = blocks inflammasome-driven IL-1 beta release | 360,000 compounds, 4.7% hits | THP-1 LPS/ATP IL-1B secretion, AlphaLISA, 16 h; active compounds read low | activity change, % at 57.5 µM | AID 743279; in the data active = activity change below about -50%; inconclusive = mostly about -30% to -49%
#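 THP-1 cells pretreated 1 hr with compounds (up to 57.5 uM final), then stimulated with LPS (250 ng/mL final) plus ATP (1.25 mM final); secreted IL-1B measured by AlphaLISA after 16 hr, decreased signal indicating inhibition.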
# * marks the source's active call; other numbers are inactive results; ? = inconclusive; / = no result shown; [ ] = remark or other dose. Unless noted, calls follow the shape of the dose curve; as a rule, active = well fitted curve in the direction sought with a large enough effect; inconclusive = small, poorly fitted or top-dose-only effect, or another doubt; inactive = no such curve, though single readings can be large; an effect the other way counts as inactive or inconclusive. Unless noted, % is scaled to controls: 0 for no effect and ±100 for the full control effect.
SMILES,DT40 TDP1 CPT,12-LOX inh,HT1080-NT tox,TDP1 cell noCPT,HT1080 IDH1KD tx,IL1B secr inh
Nc1ccc(C=C2C=Cc3ccccc32)cc1,4%,?,-13%,1%,-9%,-74*
COc1cccc(OC)c1-c1nn2c(-c3cc(-c4ccccc4)n[nH]3)nnc2s1,18µM*,0%,?,?,?,-2
CCC(=O)N1CCc2cc(Br)cc(S(=O)(=O)N3CCCC(C(=O)Nc4cccc(C)c4C)C3)c21 (stereo unspecified),?,-22%,/,?,/,/
Cc1ccc(CN2C(=O)N(c3ccccc3)C(=O)C2CC(=O)Nc2ccccc2)cc1 (stereo unspecified),-22%,6%,/,?,/,/
COC(=O)C1=C(C)NC(=O)NC1c1ccccc1OC (stereo unspecified),/,19%,/,/,/,/
Cc1cc(C)cc(Nc2cc(-c3ccccc3)nc(C)n2)c1,9.2µM*,9%,/,8.2µM*,/,/
OC1CCCN(Cc2cn(Cc3ccccc3)nc2-c2cc3ccccc3o2)C1 (stereo unspecified),?,0%,-24%,18µM*,?,?
COc1ccc(-c2ccc(OC)c([C@H]3[C@H]4C=CC[C@@H](C)[C@@H]4C(=O)N3Cc3ccccc3)c2)cc1OC,?,?,13%,16µM*,6%,-17
Cc1cccc(N2CC(C(=O)Nc3nnc(SCCC4OCCO4)s3)CC2=O)c1 (stereo unspecified),-7%,8.9µM*,-3%,3%,1%,0
COc1cccc(N2C(=O)NC(=NC3CCCCC3)C23CCCN([S+](=O)([O-])c2ccccc2)C3)c1 (stereo unspecified),/,2%[6.33 µM],/,/,/,/
CCCOc1ccc(F)cc1-c1cc(C(=O)NCc2cccc(C(F)(F)F)c2)[nH]n1,21µM*,-15%,?,18µM*,?,-25
COCCNC(=O)/C(C#N)=C/C=C/c1ccccc1[N+](=O)[O-],10µM*,-6%,?,7.3µM*,?,-107*
CCOC(=O)C1=CCC(c2ccc(N(CC)CC)cc2)N(S(=O)(=O)c2ccc(C)cc2)C1c1ccc([N+](=O)[O-])cc1 (stereo unspecified),7.3µM*,13%,12%,6.5µM*,8%,23
COC(=O)Cc1ccc(NC(=S)Nc2cccc(C)n2)cc1,?,?,-13%,18µM*,-17%,17
COc1cc(/C=N/NC(=O)COc2cc(C)cc(C)c2)ccc1OS(=O)(=O)c1ccc(C)cc1,16µM*,-1%,-1%,6.5µM*,-11%,3
CC1(OC(=O)CCc2ccccc2)C(=O)C=C2C=C(c3ccc(C#N)cc3)N(C3CC3)C=C2C1=O (stereo unspecified),-28%,-29%,-2%,?,-5%,5
O=C(NCCc1ccccn1)C(F)(F)c1ccccc1,/,27%,/,/,/,/
Cc1ccc(S(=O)(=O)c2cc3c(=O)n4ccccc4nc3n(CCc3ccccc3)c2=N)cc1,?,-7%,8%,16µM*,6%,6
CC1=C[C@@H](CN)[C@H](C(C)C)C[C@H]1Cc1nc2ccc(F)cc2[nH]1,/,45%[176 µM],/,/,/,/
Cc1ccc(S(=O)(=O)N(C)C(C)c2cc3ccccc3o2)cc1C (stereo unspecified),/,0%,/,/,/,/
Cn1c(=O)n(C)c2cc(N3CCOCC3)c(NS(=O)(=O)c3cccc(C#N)c3)cc21,18µM*,?,/,?,/,/
COc1cc(NC(=O)CCc2c(C)nc3c(c(C)nn3-c3ccccc3)c2C)cc(OC)c1OC,15µM*,-6%,/,12µM*,/,/
CSC(C)C(=O)N(C)Cc1sccc1C (stereo unspecified),/,-3%,/,/,/,/
CC(=O)Nc1cc(-c2ccc(CO)cc2)cn2c(-c3ccc(F)c(Cl)c3)cnc12,?,35µM*,33µM*,?,?,-28
CC(=O)C1=C(C)NC(SCC(=O)Nc2nc3ccccc3s2)=C(C#N)C1c1ccc(Cl)cc1 (stereo unspecified),?,?,-21%,18µM*,-3%,-3
SMILES,DT40 TDP1 CPT,12-LOX inh,HT1080-NT tox,TDP1 cell noCPT,HT1080 IDH1KD tx,IL1B secr inh
Brc1ccccc1OCCCn1cnc2ccccc21,?,-13%,-12%,-26%,-2%,-25
O=C(CSCC(=O)NN=Cc1ccccc1)NN=Cc1ccccc1,-12%,13%,-3%,-27%,2%,-1
COc1ccc(/C=C(/C#N)c2nc(-c3cc4ccccc4oc3=O)cs2)cc1,?,-16%,/,15µM*,/,/
CCOC(=O)C1=C(O)c2ccccc2C(=O)/C1=C\c1ccc(C)cc1,5.8µM*,10µM*,?,5.8µM*,18µM*,0
Cc1ccc(S(=O)(=O)N2CCN(C(=O)CNC(=O)c3ccc4c(c3)OCO4)CC2)cc1,/,-1%,/,/,/,/
CCc1ccc(OCC(=O)N/N=C/c2ccc(OS(=O)(=O)c3ccc(C)cc3)c(OC)c2)cc1,-1%,-7%,3%,7%,0%,-5
NC(=O)CCN(C(=O)c1cccc(Cl)c1)c1ccc(F)cc1,/,1%,/,/,/,/
CC(C)(C)OC(=O)N1CCC(CC2CC(c3cccc(Br)c3)=NO2)(C(=O)O)CC1 (stereo unspecified),-11%,-10%,-1%,-2%,-5%,26
Cn1ncc(Cl)c1C(=O)Nc1ccncc1,-3%,0%,7%,-11%,2%,?
Nc1ccccc1OCC1CCCO1 (stereo unspecified),/,9%,/,/,/,/
CCOC(=O)N1CCN(C2=C(NS(=O)(=O)c3ccccc3)C(=O)c3ccccc3C2=O)CC1,13µM*,2%,?,?,-25%,6

# Screens from PubChem.
